Compound activity: PubChem, National Center for Advancing Translational Sciences (NCATS)
PINK1 modulator: modulators of PINK1 expression | AID 624263 | PINK1 immunofluorescence, high-content cytometry, 24 h | Potency, µM (series often up to 76.6 µM), for the others: at the top dose activation (PINK1 increase), hits mostly activators | actives 0.2% (n = 410,000); active means well fitted activation curve with a large enough effect; inconclusive means small, poorly fitted or top-dose-only effect; cell line not stated here; further: potency means the concentration at half of the fitted maximal effect; % of control where 0% means no effect; nearly all actives have a fitted effect of over 65% in size
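Measures PINK1 amount and localization on or inside mitochondria by immunofluorescence. Stable cells get compounds at 5 concentrations for 24 hours before fixation and staining; CCCP controls included.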
ATXN2 expr inh: inhibitors of ATXN2 expression. HEK-293 ATXN2-luciferase reporter, luminescence, 24 h. Potency, µM (highest dose often 57 µM), for the others: at the highest dose activity change, negative = inhibition, most hits filed as inhibitors. actives 0.72% (n = 360,000); further: potency means the concentration at half of the fitted maximal effect; on the % scale 0 is the no-effect control and ±100 the full control effect; nearly all actives have a fitted effect of over 55% in size
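qHTS (up to 57 uM final) was run with 24 h compound exposure of reporter cells at 37 °C. Each well was multiplexed: SteadyGlo luminescence measured ATXN2-luciferase expression after a fluorogenic Gly-Phe-AFC viability readout (25 uM final).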
SW480 rerep: inducers of DNA re-replication in SW480 colon cancer cells | SW480 DNA re-replication, Hoechst DNA content imaging, 48 h | Potency, µM (series often up to 46.1 µM), inactives show at the top dose re-replication activation, most hits filed as activators | actives 1.8% (n = 340,000); further: potency means the concentration at half of the fitted maximal effect; % of control where 0% means no effect; nearly all actives have a fitted effect of over 55% in size
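250 cells/well; 23 nL cpd via pin tool; 48 hr, 37 C, 5% CO2; Hoechst 40 min; imager read of total nuclear intensity, ex 405/em 500-530 nm.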
IL1B secr inh: inflammasome signaling inhibition, IL-1 beta readout; THP-1 LPS/ATP IL-1B secretion, AlphaLISA, 16 h; active compounds read low; activity change, % at 57.5 µM; actives 4.7% (n = 360,000); AID 743279; in the data active means activity change below about -50%; inconclusive means mostly about -30% to -49%; further: on the % scale 0 is the no-effect control and ±100 the full control effect
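THP-1 cells pretreated 1 hr with compounds (up to 57.5 uM final), then stimulated with LPS (250 ng/mL final) plus ATP (1.25 mM final); secreted IL-1B measured by AlphaLISA after 16 hr, decreased signal indicating inhibition.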
MCF10A rereplic: DNA re-replication induction in MCF 10a cells; actives 2.9% (n = 350,000); Potency, µM (top dose mostly 46.1 µM), inactives show at the highest dose activity, positive = re-replication, usual class: activators; MCF 10A DNA re-replication, Hoechst nuclear intensity, 48 h; further: potency means the concentration at half of the fitted maximal effect; % of control where 0% means no effect; nearly all actives have a fitted effect of over 50% in size
ATXN viability: cell viability loss in ATXN counter-screen | S2 cells (HEK-293 line with an ATXN2-luciferase reporter) viability, CellTiter-Fluor protease fluorescence, 24 h | Potency, µM (doses to about 56.7 µM), actives largely listed as cytotoxic | actives 0.49% (n = 400,000) | AID 651635; further: potency means the concentration at half of the fitted maximal effect; nearly all actives have a fitted effect of over 40% in size
* hit, by the source's call; [ ] = another dose, or the depositor's remark. The list is not random: actives were taken first. Their share in the collection is about 7.1%. Unless noted, the call rests on the fitted dose curve; in most records, active means well fitted curve in the direction sought with a large enough effect; inconclusive means small, poorly fitted or top-dose-only effect, or another doubt; inactive means no such curve, though single readings can be large; an effect the other way counts as inactive or inconclusive.

How did O=[N+]([O-])c1ccccc1/C=C\C=N\N1CCN(c2ccccc2)CC1 do in these assays?
PINK1 modulator: 0%; ATXN2 expr inh: -15%; SW480 rerep: -34%; IL1B secr inh: -53*; MCF10A rereplic: -3%; ATXN viability: inactive

What do the screens show for `O=S(=O)(c1ccccc1)C1CC1(c1ccccc1)c1ccccc1` (configuration not stated)?
PINK1 modulator: 1%; ATXN2 expr inh: 0%; SW480 rerep: 1%; IL1B secr inh: -13; MCF10A rereplic: 12%; ATXN viability: inactive

How did O=C(Nc1nc(-c2cccc3ccccc23)cs1)c1cnccn1 do in these assays?
PINK1 modulator: 4%; ATXN2 expr inh: -12%; SW480 rerep: inconclusive; IL1B secr inh: 13; MCF10A rereplic: 18µM*; ATXN viability: inactive

What do the screens show for `O=C(Cn1nc(CNc2ccc(Br)cc2)[n+]2c1CCCCC2)c1ccc([N+](=O)[O-])cc1`?
PINK1 modulator: 40µM*; ATXN2 expr inh: -34%; SW480 rerep: -7%; IL1B secr inh: -61*; MCF10A rereplic: 7%; ATXN viability: inactive

Results for CN(C(=O)c1nn(C)c2c1COc1ccccc1-2)c1cccc(C(F)(F)F)c1 ?
PINK1 modulator: 2%

Results for CCC(C)(C)NC(=O)C(c1ccccn1)N(C(=O)c1csnn1)C1CCCCC1 (configuration not stated) ?
PINK1 modulator: -2%; ATXN2 expr inh: -20%; SW480 rerep: 4%; IL1B secr inh: -14; MCF10A rereplic: 7.3µM*; ATXN viability: inactive

How did CN1C(=O)N(CC(=O)NCc2ccc(Cl)cc2Cl)C(=O)C12CCCCC2 do in these assays?
PINK1 modulator: 5%; ATXN2 expr inh: -12%; SW480 rerep: 2%; IL1B secr inh: -54*; MCF10A rereplic: 2%; ATXN viability: inactive

What do the screens show for `COc1ccc(/C=C/C(=O)OCC(=O)NCc2ccccc2)cc1OC`?
PINK1 modulator: 7%; ATXN2 expr inh: -23%; SW480 rerep: 16%; IL1B secr inh: 0; MCF10A rereplic: 23µM*; ATXN viability: inactive

Results for CC(=O)NC(CSC(CC(=O)c1ccco1)c1ccc(C)cc1)C(=O)O (configuration not stated) ?
PINK1 modulator: -2%; ATXN2 expr inh: -18%; SW480 rerep: inconclusive; IL1B secr inh: -1; MCF10A rereplic: 21µM*; ATXN viability: inconclusive

Results for CC(C)OC(=O)Nc1ccc2c(c1)N(C(=O)CCN(C)C)c1ccccc1CC2 ?
PINK1 modulator: 1%; ATXN2 expr inh: -4%; SW480 rerep: inconclusive; IL1B secr inh: -13; MCF10A rereplic: -2%; ATXN viability: inactive

How did O=C(CSc1nnc(-c2ccc(F)cc2)c2ccccc12)Nc1c(F)cccc1F do in these assays?
PINK1 modulator: -1%; SW480 rerep: 14%; IL1B secr inh: -5; MCF10A rereplic: 4%; ATXN viability: inconclusive

Results for NC1=NC2(CCCCC2)N=C(Nc2ccc(Br)cc2)N1 ?
PINK1 modulator: 9%; ATXN2 expr inh: -1%; SW480 rerep: -50%; IL1B secr inh: -102*; MCF10A rereplic: 12%; ATXN viability: inactive

Results for CCN1C(=O)C(c2ccc(O)cc2)(c2ccc(O)cc2)c2ccccc21 ?
PINK1 modulator: 0%; ATXN2 expr inh: 0%; SW480 rerep: -92%; IL1B secr inh: -94*; MCF10A rereplic: 21%; ATXN viability: inactive

What do the screens show for `CCCc1nc2ccc(C)cn2c1Cc1ccc(C)cc1`?
PINK1 modulator: 8%; ATXN2 expr inh: inconclusive; IL1B secr inh: -4; ATXN viability: 25µM*

What do the screens show for `CCNc1ccc(/C=C2\C=Cc3ccccc32)cc1`?
PINK1 modulator: 1%

How did Cn1nnnc1SCCCNCc1cc(Br)ccc1OCc1ccccc1F do in these assays?
PINK1 modulator: -1%; ATXN2 expr inh: inconclusive

How did CCC1CN(CCNC(=O)C(C)(C)O)Cc2cc(OC)ccc2O1 (configuration not stated) do in these assays?
PINK1 modulator: 0%; ATXN viability: inactive

How did FC(F)(F)c1nnc2c(Sc3ccccn3)nc3ccccc3n12 do in these assays?
PINK1 modulator: -2%; ATXN2 expr inh: 11%; SW480 rerep: inconclusive; IL1B secr inh: -66*; MCF10A rereplic: inconclusive; ATXN viability: inconclusive

Results for CCCN(CCC)CC(O)Cn1cc(/C=C/C(=O)c2ccccc2)c2ccccc21 (configuration not stated) ?
PINK1 modulator: -2%; ATXN2 expr inh: -8%; SW480 rerep: inconclusive; IL1B secr inh: -86*; MCF10A rereplic: 5.2µM*; ATXN viability: inconclusive

Results for Cc1ccc(C(=O)NCCOc2cccc(C)c2)cc1 ?
PINK1 modulator: -1%; ATXN2 expr inh: 45%; SW480 rerep: -3%; IL1B secr inh: -20; MCF10A rereplic: 0%; ATXN viability: inactive

Results for CCn1c(SCc2ccc(Cl)cc2)nnc1-c1ccccc1 ?
PINK1 modulator: 0%; ATXN2 expr inh: 16%; SW480 rerep: 18%; IL1B secr inh: -4; MCF10A rereplic: 2%; ATXN viability: inactive

What do the screens show for `CC(C)CNC(=O)c1cn(C2CCN(Cc3nc4ccccc4s3)CC2)nn1`?
PINK1 modulator: -1%; ATXN viability: inactive

What do the screens show for `O=C(NCCN1CCCC1)c1cccc(Cl)c1`?
PINK1 modulator: 2%; ATXN2 expr inh: -13%; SW480 rerep: -6%; IL1B secr inh: 42; MCF10A rereplic: -4%; ATXN viability: inactive

Results for Cc1ccc2c(c1)C(=O)C(=O)N2CCCOc1ccccc1C ?
PINK1 modulator: 0%; ATXN2 expr inh: -16%; SW480 rerep: 30%; IL1B secr inh: inconclusive; MCF10A rereplic: inconclusive; ATXN viability: inconclusive

Results for O=S(=O)(c1ccc2ccccc2c1)N1CCN(C(=S)Nc2ccc(F)cc2)CC1 ?
PINK1 modulator: 0%; ATXN2 expr inh: -20%; IL1B secr inh: 0; MCF10A rereplic: 4%; ATXN viability: inactive

What do the screens show for `CCC(=NCCc1c(C)[nH]c2ccccc12)C1=C(O)CC(c2ccccc2)CC1=O` (configuration not stated)?
PINK1 modulator: 7%; ATXN2 expr inh: -24%; SW480 rerep: 10µM*; IL1B secr inh: inconclusive; MCF10A rereplic: 4.1µM*; ATXN viability: inconclusive

Results for O=C(Nc1ccccc1C(=O)NC1CC1)c1ccc([N+](=O)[O-])o1 ?
PINK1 modulator: -2%; ATXN2 expr inh: -4%; SW480 rerep: 6.5µM*; IL1B secr inh: -93*; MCF10A rereplic: 16µM*; ATXN viability: inactive

How did C[C@H](NC(=O)c1ccccc1)C(=O)Nc1nc(-c2ccccn2)cs1 do in these assays?
PINK1 modulator: 1%; ATXN2 expr inh: inconclusive; SW480 rerep: 0%; IL1B secr inh: 94; MCF10A rereplic: -3%; ATXN viability: inactive
